# Most compounds without a hit are left out; they make up all but 3.6% or so of the library.
# aSyn rescue – inhibitors of alpha-synuclein toxicity in yeast; AID 652106; 0.14% of 370,000 active; Potency, µM (highest dose often 46.1 µM), without a hit: at the highest dose growth rescue (activation), usual class: activators; Yeast expressing alpha-synuclein, growth rescue, BacTiter-Glo, 24 h; note: % of control where 0% means no effect; nearly all actives have a fitted effect of over 65% in size
#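 Screening used galactose-induced yeast with toxic alpha-synuclein levels, exposed to compound for 24 hr at 30 deg C. Cell growth, read with BacTiter-Glo luminescence, gave the measured signal.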
# ClpP mod – qHTS Assay for Activators of ClpP; Potency, µM (top dose mostly 57.5 µM), inactives show at the top dose activity change, negative = active; 1.9% of 340,000 active; ATP-dependent Clp protease proteolytic subunit (Bacillus subtilis (strain 168)), P80244; purified B. subtilis ClpP, FRET peptide cleavage, 20 min; active = well fitted falling curve with a large enough effect; inconclusive = small, poorly fitted or top-dose-only effect; inactive = no such curve, though single readings can be large or run the other way; note: the source files actives as falling curves though it sought activators and does not explain the sign; nearly all actives have a fitted effect of over 65% in size
# Target sequence (P80244 whole entry, looked up): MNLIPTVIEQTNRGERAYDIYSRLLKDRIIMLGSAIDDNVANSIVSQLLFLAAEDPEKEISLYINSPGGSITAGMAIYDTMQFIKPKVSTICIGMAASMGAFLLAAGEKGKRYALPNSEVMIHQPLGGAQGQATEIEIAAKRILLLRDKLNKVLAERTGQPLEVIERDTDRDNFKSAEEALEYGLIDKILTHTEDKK
#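 Purified B. subtilis ClpP, 10 microg/mL final in Tris/HCl pH8 with KCl, BSA, glycerol and Tween-20, cleaved an Abz/nitrotyrosine-quenched decapeptide. Fluorescence (ex 320, em 430) was read at 0 and 20 min at room temperature. Delta was normalized to 5.8 microM ADEP and DMSO/no-enzyme controls.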
# MmCpn inh – inhibitors of Methanococcus maripaludis chaperonin TRiC (MmCpn); purified Mm-Cpn ATPase, ADP Transcreener TR-FRET; 0.031% of 330,000 active; Potency, µM (doses to about 76.9 µM), for the others: top-dose activity, negative = inhibition, actives largely listed as inhibitors; AID 504842; note: % is set by controls: 0 for no effect and ±100 for the full control effect; nearly all actives have a fitted effect of over 80% in size
#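 ATPase read-out: TR-FRET ADP immunoassay (anti-ADP Eu cryptate vs ADP-d2), ex 320 nm, em 590/665 nm; signal drops as ADP forms. Enzyme 25 nM, ATP 10 uM, 30 min at 37°C after 10 min compound preincubation.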
# TDP-43 yeast inh – rescues yeast growth from TDP-43 toxicity; 1.8% of 410,000 active; AID 652104; Potency, µM (doses to about 46.1 µM), for inactives: at the top dose growth rescue (activation), usual class: activators; TDP-43 expressing yeast growth rescue, BacTiter-Glo, 24 h; note: % of control where 0% means no effect; nearly all actives have a fitted effect of over 50% in size
#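 Cell-based yeast growth screen: TDP-43 expression induced in galactose, inoculum OD600=0.02 after raffinose pregrowth to mid-log. Read-out BacTiter-Glo luminescence at 24 hr, 30 deg C; inhibition of toxicity seen as signal increase.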
# FUS yeast rescue – suppressors of FUS proteinopathy in yeast. S. cerevisiae FUS-expressing, growth rescue, OD600, 24 h. AID 1347120. Potency, µM (doses to about 76.6 µM), usual class: activators. 0.24% of 390,000 active;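 note: plate controls were DMSO vehicle for no effect and reference control for full effect; nearly all actives have a fitted effect of over 55% in size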
#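 Compound concentration series was pinned onto galactose-induced FUS-expressing yeast seeded at OD 0.005. Plates sat 24hr at 30C; absorbance at 600 nm gave growth. DMSO served as background control.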
# Abeta yeast res – restores growth of yeast expressing A-beta42 peptide. yeast expressing A-beta42, growth rescue, OD600, 48 h; response scale: 0% DMSO, 100% iron-clioquinol control. 0.063% of 410,000 active. AID 1347071. Potency, µM (top dose mostly 46.1 µM), usual class: activators; note: nearly all actives have a fitted effect of over 55% in size
#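 Yeast A-beta toxicity model in growth medium with pinned compounds, 48 h at 30 C; growth read as absorbance at 600 nm. Normalized to FeCl3/clioquinol equimolar mix (positive) and DMSO (negative).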
# * = called active by the depositor; i = inactive; ? = inconclusive; / = no result shown; [ ] = remark or other dose. Unless noted, calls come from the whole dose curve; as a rule, active = well fitted curve in the direction sought with a large enough effect; inconclusive = small, poorly fitted or top-dose-only effect, or another doubt; inactive = no such curve, though single readings can be large; an effect the other way counts as inactive or inconclusive. Potency is the fitted concentration of half-maximal effect.
SMILES,aSyn rescue,ClpP mod,MmCpn inh,TDP-43 yeast inh,FUS yeast rescue,Abeta yeast res
CC(C)(C)C(=O)C(Cc1ccccc1Cl)n1cncn1 (stereo not drawn),30%,0%,0%,7.1µM*,i,i
CCN(C(=O)c1c(C)oc2ncn(CC(C)C)c(=O)c12)c1cccc(Cl)c1,/,1%,/,?,i,i
CC(C)c1ccc(/C=C(\C#N)c2nc(-c3ccc(O)cc3)cs2)cc1,/,-5%,/,?,i,i
OCC(O)C[n+]1cccc(Br)c1 (stereo not drawn),-1%,0%,/,/,/,/
CCN(CC)C(=O)CC[C@H]1CC[C@]2(CCCN(C(=O)c3ccno3)C2)O1,/,/,/,/,i,/
COc1cccc(CNC(=O)CN2C(=O)N(c3cccc(Cl)c3)S(=O)(=O)c3ccccc32)c1OC,/,1%,/,7%,i,i
Cc1ccsc1/C=N/n1cnc2sc(C)c(C)c2c1=O,-4%,32µM*,0%,2%,i,i
CCn1cc(C2C(C(=O)Nc3cc(C)ccn3)=C(C)NC3=C2C(=O)CC(C)(C)C3)c(C)n1 (stereo not drawn),3%,10µM*,-2%,?,/,i
O=C(CN1c2ccccc2S(=O)(=O)c2ccccc21)Nc1ccccc1Cl,/,?,/,22%,i,i
O=c1c2ccccc2n(Cc2c(F)cccc2Cl)c(=O)n1CCc1ccccc1,/,-1%,/,11%,i,i
O=C(NCc1ccccc1)c1ccc2oc(=O)n(Cc3ccccc3)c2c1,/,-1%,/,22µM*,i,i
CCCCCCOC(=O)c1ccc(OC(=O)c2cccnc2)cc1,3%,-4%,-18%,23%,i,i
Cc1cc(C(=O)CN2C(=O)C3CC=CCC3C2=O)c(C)n1-c1ccccc1 (stereo not drawn),?,0%,0%,-39%,32µM*,i
CCCN(CCC)CCCNC(=O)c1cc2c(=O)oc3ccc(C)cc3c2s1,/,-15%,/,-2%,i,i
Cc1ccc(C2CCC3(CCC(=O)N3CCOC(=O)Nc3ccc(F)cc3)CC2)cc1 (stereo not drawn),/,/,/,/,i,/
Cc1csc2c(N3CCN(C(=S)Nc4ccc(C(F)(F)F)cc4)CC3)ncnc12,-3%,-4%,-2%,6%,i,i
NC(=O)[C@@H]1CC2(CC(c3cccc(NC(=O)COc4ccc(Cl)cc4)c3)=NO2)CN1C(=O)COc1ccc(Cl)cc1 (stereo partly drawn),1%,0%,-8%,-22%,18µM*,i
CCc1ccccc1N(C)C,/,1%,/,/,/,/
COc1ccc(-c2csc3ncnc(N4CCN(c5ccccc5)CC4)c23)cc1,15%,-1%,-1%,11µM*,i,i
Cc1cc(C)nc(N2CCC(C(=O)NCc3ccccc3)CC2)n1,-3%,-8%,1%,10%,i,i
CCN(CC)c1ccc(/C=N/NC(=S)NCc2ccccc2)cc1,1%,25µM*,-1%,24%,?,?
Cc1ccc(C(=O)O/N=C(\c2ccccc2)c2cccnc2)cc1,-6%,0%,-6%,18µM*,i,i
Cc1ccc(C)c(S(=O)(=O)N2CCN(C(=O)Cc3sc(C)nc3-c3ccc(F)cc3)CC2)c1,16µM*,1%,/,18%,/,i
CCCOC(=O)c1c(NC(=O)c2nc3ncccn3n2)sc(C(=O)OCC)c1C,/,-6%,/,21%,i,i
Cc1c(-c2ccccc2)sc2nc[nH]c(=S)c12,-4%,-2%,-30%,16µM*,i,?

# Bioassay records deposited in PubChem by National Center for Advancing Translational Sciences (NCATS).
